Measured values published in PubChem BioAssay (NCI).
The panel holds about 79,000 compounds, 15% with a hit somewhere; the sample as a whole holds those more often. The source made the active and inactive calls. Cut-off read from the data, not from the text of the source: active = growth inhibition above about 70%; inactive = the rest.

Assays:
[1] = NCI Yeast Anticancer Drug Screen. Data for the mgt1 strain (AID 153); conditions: S. cerevisiae mgt1 mutant growth inhibition, hits give high values
Procedure, shortened: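 mgt1 strain exposed; growth vs vehicle control recorded as inhibition.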

[2] = NCI Yeast Anticancer Drug Screen. Data for the rad50 strain (AID 155);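 note: 0% = growth of vehicle-only cultures of the same strain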; conditions: S. cerevisiae rad50 strain growth inhibition, hits give high values
Procedure, shortened: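 Compounds were tested on a yeast strain with an engineered DNA damage repair alteration; the reported value is growth inhibition normalised to vehicle treatment.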

[3] = NCI Yeast Anticancer Drug Screen. Data for the mec2-1 strain (AID 157); conditions: S. cerevisiae mec2-1 strain, hits give high values
Procedure, shortened: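 Vehicle-treated cultures served as reference for growth inhibition of compound-exposed mec2-1 yeast.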

[4] = NCI Yeast Anticancer Drug Screen. Data for the rad14 strain (AID 159);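 note: 0% = growth of vehicle-treated control cultures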; conditions: S. cerevisiae rad14 strain growth inhibition, hits give high values
Procedure, shortened: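 Compound-treated yeast with a defined DNA-repair lesion; growth inhibition normalised to vehicle-treated cultures.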

[5] = NCI Yeast Anticancer Drug Screen. Data for the sgs1 mgt1 strain (AID 161);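 note: 0% = growth of cultures given vehicle only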; conditions: S. cerevisiae sgs1 mgt1 strain, hits give high values
Procedure, shortened: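 Test agents were incubated with a DNA-repair-mutant yeast strain. Growth was then read and compared against vehicle-treated controls.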

[6] = NCI Yeast Anticancer Drug Screen. Data for the CLN2oe strain (AID 163);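 note: 0% = growth of vehicle-only control cultures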; conditions: S. cerevisiae CLN2oe strain, hits give high values
Procedure, shortened: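 Inhibition relative to vehicle-treated yeast is reported. Cells: strain with genetic alteration in cell-cycle control, grown with compound.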

[7] = NCI Yeast Anticancer Drug Screen. Data for the cln2 rad14 strain (AID 165);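 note: 0% = growth equal to vehicle treated cultures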; conditions: S. cerevisiae cln2 rad14 strain, hits give high values
Procedure, shortened: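 Each compound was tested on cln2 rad14 yeast. Inhibition of growth was calculated against vehicle-exposed controls.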

[8] = NCI Yeast Anticancer Drug Screen. Data for the bub3 strain (AID 167); conditions: S. cerevisiae bub3 mutant strain, hits give high values
Procedure, shortened: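 Growth of a checkpoint-deficient yeast mutant is measured after compound exposure. Values represent inhibition relative to vehicle.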

[9] = NCI Yeast Anticancer Drug Screen. Data for the wt2 strain (AID 169);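 note: 0% = growth of vehicle-treated yeast cultures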; conditions: S. cerevisiae wt2 strain growth inhibition, hits give high values
Procedure, shortened: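 Inhibition of yeast growth was determined after compound treatment, normalised to controls receiving only vehicle.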

[10] = NCI Yeast Anticancer Drug Screen. Data for the mlh1 strain (AID 171);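 note: 0% = growth of vehicle-treated control cultures of the same strain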; conditions: S. cerevisiae mlh1 strain growth inhibition, hits give high values
Procedure, shortened: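 Vehicle-normalised growth inhibition of a repair- or checkpoint-altered yeast strain following compound treatment.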

[11] = NCI Yeast Anticancer Drug Screen. Data for the sgs1 strain (AID 173);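 note: 0% = growth of vehicle-only control cultures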; conditions: S. cerevisiae sgs1 mutant, hits give high values
Procedure, shortened: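 Screen format: yeast with repair or checkpoint alterations, compound exposure, growth read relative to vehicle.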

[12] = NCI Yeast Anticancer Drug Screen. Data for the mlh1 rad18 strain (AID 175); conditions: S. cerevisiae mlh1 rad18 strain growth inhibition, hits give high values
Procedure, shortened: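 Vehicle-treated cultures served as the reference for growth inhibition in a yeast strain carrying DNA damage repair alterations exposed to each compound.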

[13] = NCI Yeast Anticancer Drug Screen. Data for the rad18 strain (AID 177); conditions: S. cerevisiae rad18 mutant growth inhibition, hits give high values
Procedure, shortened: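 Test articles were incubated with altered yeast defective in DNA damage repair. Results are given as inhibition of growth versus vehicle.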

[14] = NCI Yeast Anticancer Drug Screen. Data for the rad50EPP+ strain (AID 151);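 note: 0% = growth of vehicle-treated control cultures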; conditions: S. cerevisiae rad50 mutant strain, hits give high values
Procedure, shortened: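 In this screen, rad50EPP+ yeast were exposed to compounds. Growth inhibition was scored against vehicle-treated controls.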

[15] = at 5.0 µM (retest, dose inferred, filed as 0.5)
[16] = at 50.0 µM (retest, dose inferred, filed as 5.0)

Measured: growth inhibition

O=C1c2ccccc2C2CCC1c1ccccc12 (stereo not drawn)
inactive: [1]; at 1.2 µM -12% | [1]; at 3.7 µM 6% | [1]; at 11.0 µM 5% | [1]; at 33.0 µM 17% | [2]; at 1.2 µM -19% | [2]; at 3.7 µM -5% | [2]; [15] 0% | [2]; at 11.0 µM 3% | [2]; at 33.0 µM 20% | [2]; [16] -29% | [2]; at 50.0 µM 62.9% | [3]; at 1.2 µM -24% | [3]; at 3.7 µM -14% | [3]; [15] -6% | [3]; at 11.0 µM 3% | [3]; at 33.0 µM 12% | [3]; [16] -19% | [3]; at 50.0 µM -6.1% | [4]; at 1.2 µM -25% | [4]; at 3.7 µM -24% | [4]; at 11.0 µM -17% | [4]; at 33.0 µM -6% | [5]; [15] -15% | [5]; [16] -7% | [5]; at 50.0 µM 9.45% | [6]; at 1.2 µM 2% | [6]; at 3.7 µM -5% | [6]; at 11.0 µM 7% | [6]; at 33.0 µM 59% | [7]; [15] -19% | [7]; [16] 13% | [7]; at 50.0 µM 18.3% | [8]; at 1.2 µM -22% | [8]; at 3.7 µM -30% | [8]; [15] -32% | [8]; at 11.0 µM -33% | [8]; at 33.0 µM 33% | [8]; at 50.0 µM 7.05% | [9]; at 1.2 µM -1% | [9]; at 3.7 µM -11% | [9]; at 11.0 µM 4% | [9]; at 33.0 µM 0% | [10]; at 1.2 µM -3% | [10]; at 3.7 µM 6% | [10]; at 11.0 µM 14% | [10]; at 33.0 µM 28% | [11]; at 1.2 µM -12% | [11]; at 3.7 µM -18% | [11]; at 11.0 µM -18% | [11]; at 33.0 µM 18% | [12]; [15] -45% | [12]; [16] 26% | [12]; at 50.0 µM 10.6% | [13]; at 1.2 µM -40% | [13]; at 3.7 µM -30% | [13]; at 11.0 µM -38% | [13]; at 33.0 µM -26%
active: [1]; at 100.0 µM 97% | [2]; at 100.0 µM 94% | [3]; at 100.0 µM 98% | [4]; at 100.0 µM 97% | [6]; at 100.0 µM 98% | [8]; [16] 89% | [8]; at 100.0 µM 97% | [9]; at 100.0 µM 97% | [10]; at 100.0 µM 94% | [11]; at 100.0 µM 96% | [13]; at 100.0 µM 96%

CC[N+]1(C)CCC(O)(/C=C/c2ccc(Cl)c(Cl)c2)C(C(=O)/C=C/c2ccc(Cl)c(Cl)c2)C1 (stereo not drawn)
inactive: [14]; at 1.2 µM 12% | [1]; at 1.2 µM 7% | [2]; at 1.2 µM 7% | [2]; at 3.7 µM 52% | [3]; at 1.2 µM 36% | [4]; at 1.2 µM 6% | [4]; at 3.7 µM 39%
active: [14]; at 3.7 µM 85% | [14]; at 11.0 µM 99% | [14]; at 33.0 µM 99% | [14]; at 100.0 µM 99% | [1]; at 3.7 µM 72% | [1]; at 11.0 µM 99% | [1]; at 33.0 µM 99% | [1]; at 100.0 µM 99% | [2]; [15] 85% | [2]; at 11.0 µM 99% | [2]; at 33.0 µM 99% | [2]; [16] 98% | [2]; at 50.0 µM 99.5% | [2]; at 100.0 µM 98% | [3]; at 3.7 µM 88% | [3]; [15] 86% | [3]; at 11.0 µM 99% | [3]; at 33.0 µM 99% | [3]; [16] 99% | [3]; at 50.0 µM 99.3% | [3]; at 100.0 µM 99% | [4]; at 11.0 µM 99% | [4]; at 33.0 µM 99%
